In all, about 330,000 compounds went through this assay and about 390 (0.12%) were called active. This is one part of a sample in which actives are shown more often than they occur.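 The calls were made as follows: active = inhibition reaching a set limit with compound at 10 µM in the primary screen (cut at about 35% in these data); inactive = the rest.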
biological target: Intestinal-type alkaline phosphatase (Homo sapiens) (UniProt P09923); test: human IAP inhibitors, primary screen, biochemical, luminescence, uHTS (AID 2544); details: purified IAP, CDP-Star luminescence, 30 min; at 10 µM; hits give high values;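 also: plate controls were DMSO wells with enzyme for no effect and no-enzyme buffer wells for full effect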
Sequence (P09923 whole entry, looked up): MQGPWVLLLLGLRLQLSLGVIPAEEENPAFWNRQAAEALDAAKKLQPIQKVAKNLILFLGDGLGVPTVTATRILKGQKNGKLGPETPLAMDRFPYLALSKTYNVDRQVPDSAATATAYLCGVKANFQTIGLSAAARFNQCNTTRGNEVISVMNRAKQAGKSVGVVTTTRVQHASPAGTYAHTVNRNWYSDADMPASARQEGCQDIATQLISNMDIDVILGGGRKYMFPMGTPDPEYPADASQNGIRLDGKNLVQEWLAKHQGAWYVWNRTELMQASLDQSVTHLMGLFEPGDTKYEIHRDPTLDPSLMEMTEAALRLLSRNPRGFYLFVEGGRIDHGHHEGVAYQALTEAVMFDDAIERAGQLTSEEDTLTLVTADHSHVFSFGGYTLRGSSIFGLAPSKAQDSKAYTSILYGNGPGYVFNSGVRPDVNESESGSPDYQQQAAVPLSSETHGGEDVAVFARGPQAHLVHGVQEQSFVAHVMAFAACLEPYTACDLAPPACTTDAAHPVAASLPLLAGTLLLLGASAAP

SMILES	inhibition
COc1ccc(Nc2cc(=O)n(-c3ccccc3)c3c2c(=O)n(C)c(=O)n3C)cc1	3.3% (inactive)
CCOC(=O)c1[nH]cnc1C(=O)NC1CCCCC1	-28.7% (inactive)
O=C(O)C1=CCCN(CCON=C(c2ccccc2)c2ccccc2)C1	-0.4% (inactive)
C/C(Cc1ccccc1)=N\NC(=O)CNC(=O)c1ccc2c(c1)OCCO2	1.8% (inactive)
CCC(=O)c1ccc(OCC(=O)OCC(=O)NC2CCCCCC2)cc1	8.3% (inactive)
CN(CC(=O)Nc1cccc(F)c1)C(=O)C1CC(=O)N(CCc2ccccc2)C1 (configuration not stated)	2.5% (inactive)
NC(N)=Nc1nc2ccc(Br)cc2c(=O)[nH]1	-7.7% (inactive)
CCC(C)C(=O)Nc1ccccc1N1CCN(c2ccc(F)cc2)CC1 (configuration not stated)	42.4% (active)
C=CCn1c(=S)sc2c(=O)[nH]c(C)nc21	-10.3% (inactive)
Cc1cccc(-c2nnc(SCC(=O)O)n2Cc2ccccc2)c1	-16.7% (inactive)
CC1O[C@@H](OC2C(O)C(C)O[C@H](OC(=O)[C@]34CCC(C)(C)C[C@H]3C3=CCC5[C@@]6(C)CC(O)C(O[C@@H]7OC(CO)C(O)[C@@H](O)[C@@H]7O)[C@@](C)(C(=O)O)C6CC[C@@]5(C)[C@]3(CO)CC4)C2O[C@H]2OC(C)[C@@H](O[C@@H]3OCC(O[C@@H]4OC(CO)C(O)[C@H](O)C4O)[C@@H](O)[C@@H]3O)[C@H](O)C2O)C(O)C(O)C1O (some centres not stated)	-8.3% (inactive)
CC(=O)c1ccc(S(=O)(=O)Nc2ccc(-c3ccc4nncn4n3)cc2)cc1	-1.5% (inactive)
COc1ccc(CCOC2OC(CO)C(OC(=O)/C=C/c3ccc(O)c(OC)c3)C(O[C@H]3O[C@@H](C)[C@H](O)[C@@H](O)[C@H]3O)C2O)cc1O (some centres not stated)	4.7% (inactive)
CC(NCCc1ccc(S(N)(=O)=O)cc1)C(=O)NCc1ccccc1 (configuration not stated)	8.3% (inactive)
Cc1ccc(C(C)(C)C)c(OCCCCN2CCCC2)c1	10.8% (inactive)
NS(=O)(=O)c1cccc(NC(=O)COC(=O)/C=C/c2ccco2)c1	5.2% (inactive)
COc1ccccc1C(CNC(=O)c1ccc(C)c(S(=O)(=O)N2CCCCC2)c1)N(C)C (configuration not stated)	-3.4% (inactive)
O=C(c1cccs1)N1CCC(c2nc3ccccc3s2)CC1	22.5% (inactive)
Cc1cc(C)c(SCCc2ccncc2)c(C)c1	-12.6% (inactive)
Cc1ccc(N=C2SCCCN2C(=O)c2cccc(N3C(=O)CCC3=O)c2)cc1Cl	-21.5% (inactive)
FC(F)(F)c1ccnc(Oc2ccc(C3=NCCS3)cc2)c1	10.4% (inactive)
CCOC(=O)c1cc2c(nc1NC(=S)Nc1ccccc1)CC(C)(CC)OC2 (configuration not stated)	-6.3% (inactive)
Cc1ccc(N(CC(=O)NCC2CCCO2)C(=O)CNS(=O)(=O)c2ccc(Cl)cc2)cc1 (configuration not stated)	6.2% (inactive)

SMILES	inhibition
Cc1ccn2c(=O)c(C(=O)NCCC3=CCCCC3)c(O)nc2c1	6.8% (inactive)
CC(C)(C)C(=O)N(Cc1ccccc1)c1ccccn1	-10.9% (inactive)
CCOC(=O)c1cn[nH]c1NC(=S)Nc1ccccc1	60.8% (active)
CN(C(=O)CSc1cccc[n+]1[O-])C1CCCCC1	2.3% (inactive)
Cc1c(NC(=O)CN2C(=O)C(=O)N(Cc3ccccc3)C2=O)c(=O)n(-c2ccccc2)n1C	8.1% (inactive)
CN1CCN(CC(=O)C23CC4CC(CC(C4)C2)C3)CC1	4.5% (inactive)
COc1cccc(-n2c(=O)c3c(C)c(C(=O)N(C)C)sc3n(CC(=O)NCCc3ccc(OC)c(OC)c3)c2=O)c1	-1.6% (inactive)
CC(C)(C)c1ccc(/C=C2\Oc3c(ccc(O)c3CN3CCN(CCO)CC3)C2=O)cc1	8.9% (inactive)
N#Cc1c(-c2ccc(F)cc2)cc(C2CC2)nc1SCC(=O)c1cccs1	10.2% (inactive)
CCCCC(=O)Nc1ccccc1N1CCN(c2ccc(F)cc2)CC1	-6.3% (inactive)
CCOc1ccccc1NC(=S)N1CCN(c2cccc(C)c2C)CC1	-5.2% (inactive)
CC1C(=O)C(C)C(c2ccc(O)cc2)NC1c1ccc(O)cc1 (configuration not stated)	4.6% (inactive)
O=C(CN1CCC(NC(=O)C2CC2)CC1)Nc1ccccc1[N+](=O)[O-]	1.9% (inactive)
COc1ccccc1C1CCN(C(=S)Nc2ccc(Br)cc2)CC1	5.9% (inactive)
Cc1cc(C)nc(SCc2nnc(SCC(=O)OC3CCCCC3)o2)n1	-7.3% (inactive)
Cc1c(C(=O)OC(C)C)sc(NC(=O)c2cccnc2)c1C#N	-1.7% (inactive)
O=C(C[n+]1cc(Br)cc2ccccc21)c1ccc(F)cc1	-5.7% (inactive)
Cc1cc(C(F)F)nn1CC(=O)NC1CCCCCC1	14% (inactive)
CCOC(=O)c1ccc(NC(=O)CCn2c(=O)oc3ccccc32)cc1	-9.6% (inactive)
Cc1ccc(NC(=O)COC(=O)C2C3CC4OC(=O)C2C4C3)cc1Cl (configuration not stated)	5.1% (inactive)
Cc1ccc(CN2CCN(Cc3cccc(C)n3)CC2CCO)cc1 (configuration not stated)	4.3% (inactive)
CCCCc1nc(NCCN)c(C#N)c2c1CSC(C)(C)C2	6.8% (inactive)
Cc1cc(Cl)c2oc(C(=O)N3CCC(O)(c4ccccc4)CC3)c(C)c2c1	-10.6% (inactive)

SMILES	inhibition
CC(C)C[C@H](NC(=O)[C@@H]1O[C@H]1C(=O)O)C(=O)NCCCCN=C(N)N	14.6% (inactive)
Cc1ccccc1N1CC(C(=O)Nc2nnc(SCCC3OCCO3)s2)CC1=O (configuration not stated)	18.3% (inactive)
O=C(NCc1ccco1)c1ccc(Cn2c(=O)c3sccc3n(Cc3ccc(F)cc3)c2=O)cc1	1.3% (inactive)
CC1(C)OC(=O)C(=CNC(CO)C(=O)O)C(=O)O1 (configuration not stated)	4.1% (inactive)
COc1ccc(C(C(=O)NC(C)(C)C)N(C(=O)Cn2nnc3ccccc32)c2ccc(C(C)=O)cc2)cc1O (configuration not stated)	-15.8% (inactive)
O=C(O)CCn1c(O)c(C=C2N=c3ccccc3=N2)sc1=S	-32.1% (inactive)
Cc1cc2ccccn2c1C(=O)c1cccc(F)c1	18.3% (inactive)
Cc1cc(N)n2nc(-c3ccc(C(C)(C)C)cc3)cc2n1	-9% (inactive)
CCS(=O)(=O)N1CCC(N2CCN(c3ccccc3)CC2)CC1	15% (inactive)
O=C(/C=C/c1cccc(C(F)(F)F)c1)N1CCN(c2ccccn2)CC1	-1.3% (inactive)
Cc1csc(NC(=O)CSc2nc(=O)n(CCCN(C)C)c3c2CCC3)n1	6.4% (inactive)
CCN(CC(=O)NCc1ccc(Cl)cc1)C(=O)c1c(C)noc1C	-14.3% (inactive)
COCCSc1nnc(NC(=O)CCS(=O)(=O)Cc2ccccc2)s1	35.1% (active)
CCCC1C(c2ccccc2)C(C#N)(C#N)C2(C#N)CC1(N)NC2=O (configuration not stated)	-3.9% (inactive)
COc1cc2c(cc1OC)C(C(=O)NCc1ccco1)C1c3ccccc3CCN1C2=O (configuration not stated)	-2.9% (inactive)
CCC(C)N(C(=O)COC(=O)C1C(C(=O)OC)=C(C)NC(C)=C1C(=O)OC)C1CCS(=O)(=O)C1 (configuration not stated)	-1.2% (inactive)
CC1(C)O[C@@H]2[C@H](O1)[C@@H](COS(=O)(=O)O)O[C@H]2n1cnc2c(=O)[nH]cnc21	-9% (inactive)
Cc1ccc(Cl)c(OCC(=O)N2CCc3ccccc3C2)c1	-20.2% (inactive)
CC(C)(C)OC(=O)N1CCC(NC(=O)c2[nH]cnc2C(=O)N[C@@H](Cc2ccccc2)C(=O)OCc2ccccc2)CC1	-35.2% (inactive)
O=C(COC(=O)Cc1c[nH]c2ccccc12)NCCc1ccccc1	14.4% (inactive)
Cc1nc(-c2ccc(F)cc2)c(CC(=O)Nc2cc(S(=O)(=O)N3CCCCC3)ccc2C)s1	-13.3% (inactive)

From PubChem BioAssay AID2544 (Sanford-Burnham Center for Chemical Genomics, 2010)
